For this assay, the target named is Eukaryotic translation initiation factor 4H (Homo sapiens) (UniProt Q15056). Put plainly: eIF4H binding inhibition – biochemical, uHTS, fluorescence polarization, translation initiation inhibitor project, primary screen (AID 2012).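 Further: calls also rest on retests at 20 µM and on dose response follow-up.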 Conditions: eIF4H fluorescence polarization binding assay, stronger effect = higher value. On the technique in general: In fluorescence polarisation assays a small probe gives low polarisation when free and higher when bound to something large.

Screen size: about 290,000 compounds; about 2,700 (0.93%) were called active. How the calls were made is not given here. What follows is part of a selection rich in actives, with near analogues and random picks from the rest.

In the case of `O=C(c1ccc(S(=O)(=O)N2CCOCC2)cc1)N1CCN(c2ccccc2)CC1`, where the note is “at 35 µM”, the inhibition (in general, the relative decrease from the control value, in per cent) is -4.2% (inactive). The same measure, in the same setting: in the case of `C/C(=N\NC(=O)COc1ccc(C)cc1[N+](=O)[O-])c1ccc2c(c1)OCCO2` it was -2.1% (inactive). The same measure, in the same setting: in the case of `O=C(NCC(=O)N1CCN(c2ccccc2O)CC1)c1ccc2ccccc2c1` it was 6% (inactive).

On to `Cc1ccc(C(=O)Oc2coc(CSc3nnc(NC(=O)c4cccs4)s3)cc2=O)cc1C`, for which the inhibition was 65.8% (active) (at 35 µM) and 85.6% (confirmation average, at 20 µM). On to `Cc1cc(C(=O)COC(=O)CNC(=O)c2ccc(F)cc2)c(C)n1Cc1ccco1`, for which the inhibition by setting is: (at 35 µM) 86.4% (inactive); (confirmation average, at 20 µM) -10.3%.

As for `COc1ccc(COC(=O)c2ccc(Cl)c(S(=O)(=O)N3CCOCC3)c2)cc1F`, the inhibition (at 35 µM) was 1.3% (inactive). `Cc1cc(C)cc(NC(=O)CCN2C(=O)c3ccccc3C2=O)c1`: the inhibition (at 35 µM) was -1.3% (inactive). Same read-out and setting: in the case of `Cc1ccc(NC(=O)C2CCN(S(=O)(=O)c3ccc4c(c3)NC(=O)CO4)CC2)cc1C` it was -7.3% (inactive).

For `O=C(NCCCn1ccnc1)/C(=C\c1ccccc1F)NC(=O)c1ccccc1`, the inhibition (at 35 µM) is -6.4% (inactive). The same measure, in the same setting: the same measure for `CCN(CC(=O)Nc1ccc(C)c(S(=O)(=O)N(C)C)c1)Cc1ccccc1`: 6.5% (inactive); for `CN1/C(=C\C(=O)c2cccnc2Cl)C(C)(C)c2ccccc21`: -6.3% (inactive). The same measure, in the same setting: in the case of `Cc1ccc(O)c(NC(=O)c2cc(-c3ccco3)on2)c1` it was -14.1% (inactive). Consider `Cc1cc(C)cc(OCC(=O)NNC(=O)CCN2C(=O)c3ccccc3C2=O)c1`, for which the inhibition reads like this: (at 35 µM) 2.3% (active); (confirmation average, at 20 µM) 87.4%. In the case of `COc1ccc(/C=N/NC(=O)c2cccc(C(F)(F)F)c2)cc1`, the inhibition (at 35 µM) was -2.2% (inactive). The same measure, in the same setting: in the case of `CCOc1c(OC)cccc1C(=O)NCC1(c2ccccc2)CCCC1` it was -6% (inactive). As to `Cc1cc(NC(=O)CCC(=O)N(CC(=O)NC2CCCC2)c2ccc(F)cc2)no1`, where the note is “at 35 µM”, the inhibition was -1.3% (inactive). As to `O=C(COC(=O)c1cccs1)NCc1cccs1`, the inhibition (at 35 µM) was -7.5% (inactive). Regarding `Oc1ccc(N=Cc2c(O)ccc3ccccc23)cc1`, where the note is “at 35 µM”, the inhibition is 19% (inactive). Take `S=C(NCc1cccs1)Nc1ccc(Cl)cc1`: the inhibition (at 35 µM) is -10% (inactive). On the same count and under the same terms, in the case of `COC(=O)Cc1ccc(NC(=S)NCc2ccc(Cl)cc2)cc1` it was 2% (inactive); in that of `O=C(O)Cn1c(Cc2ccccc2)nc2ccccc21`, -6.9% (inactive). On to `CC(=O)N(CN1C(=O)C2CC=CCC2C1=O)c1cccc(Cl)c1` (stereo not drawn), for which, where the note is “at 35 µM”, the inhibition was 26% (inactive). The same measure, in the same setting: the same measure for `C/C(=C\c1ccco1)C1Nc2cccc3cccc(c23)N1`: 107% (active); for `COc1ccc2[nH]c(=O)c(-c3noc(-c4ccc(F)cc4)n3)cc2c1`: 3.8% (inactive).

As to `Cn1cccc1/C=N/NC(=O)c1ccc(OC(F)(F)C(F)F)cc1`, the inhibition (at 35 µM) is 9.7% (active) and the inhibition (confirmation average, at 20 µM) was 56.1%.

Turning to `O=C(COc1ccc(/C=N/NC(=O)c2ccc(O)cc2)cc1)Nc1ccc([N+](=O)[O-])cc1`, the inhibition runs as follows: (at 35 µM) -1.7% (active); (confirmation average, at 20 µM) 85.6%. For the compound `CCN(CC)S(=O)(=O)c1ccc(N2CC(C(=O)NCc3cccnc3)CC2=O)cc1` (stereo not drawn), for the setting “at 35 µM”, the inhibition is -0.4% (inactive).

`Cc1cc(=O)[nH]c(=S)[nH]1`: the inhibition (at 35 µM) was 2.4% (inactive). `COc1ccc(CC(NC(C)=O)C(=O)NC2CCN(C(=O)c3ccc(Cl)cc3)CC2)cc1` (stereo not drawn): the inhibition (at 35 µM) is -0.5% (inactive).

Take `CS(=O)(=O)N1CCCC(C(=O)Nc2ccccc2C(F)(F)F)C1` (stereo not drawn): where the note is “at 35 µM”, the inhibition is -2% (inactive). For the compound `CC(=O)NCCNC(=O)c1cc(-c2cccc3ccccc23)nc2ccccc12`, the inhibition (at 35 µM) was 0.8% (inactive).

On to `COc1ccc(-c2csc(NC3OC(=O)c4ccccc43)n2)cc1` (stereo not drawn), for which the inhibition (at 35 µM) was 2.1% (inactive). Still for that read-out and setting: the same measure for `CC(C)NC(=O)C(=O)N/N=C/c1ccco1`: -8.2% (inactive); for `CCc1ccc(Nc2ncc3c(n2)CC(c2ccco2)CC3=O)cc1` (stereo not drawn): -4% (inactive). The same measure, in the same setting: in the case of `O=C(O)CC(c1ccccc1F)N1Cc2ccccc2C1=O` (stereo not drawn) it was 0.1% (inactive). On the same count and under the same terms, the same measure for `Fc1cc(F)c2nc(Nc3nc4c(F)cccc4s3)sc2c1`: 11.5% (inactive); for `CCCN(c1ccc(C)cc1)c1nc(=O)c2cccnc2s1`: 91.1% (active); for `Cc1ccc(-c2n[nH]c(=S)n2/N=C/c2cc3c(cc2[N+](=O)[O-])OCO3)cc1`: 29.5% (inactive).

Turning to `O=C(NNS(=O)(=O)c1ccc(F)cc1)c1ccc([N+](=O)[O-])cc1Cl`, the inhibition (at 35 µM) was -5.4% (inactive).

For `CCOc1ccc(C(=O)Nc2c3c(nn2-c2ccccc2)CS(=O)(=O)C3)cc1`, the inhibition (at 35 µM) was -1.2% (inactive). For the compound `COc1ccc(Cc2nnc(NC(=O)Cc3cccs3)s2)cc1`, the inhibition (at 35 µM) was 71.3% (active).

On to `CCOc1ccc(Br)cc1S(=O)(=O)N1CCC(C(=O)O)CC1`, for which, under “at 35 µM”, the inhibition is -7.6% (inactive). Still for that read-out and setting: in the case of `O=C(Nc1nnc(SCc2ccccc2)s1)c1ccco1` it was 6% (inactive). As to `COc1ccc(S(=O)(=O)Nc2ccc(F)cc2)c(C)c1C`, under “at 35 µM”, the inhibition is 7.4% (inactive). As for `Cn1c(N)cc(-c2ccc(F)cc2)c(C#N)c1=O`, the inhibition was -11% (active) (at 35 µM) and 108% (confirmation average, at 20 µM). For `Cc1ccccc1C(=O)NC(=S)NC1CC1`, for the setting “at 35 µM”, the inhibition is -17.7% (inactive). Still for that read-out and setting: the same measure for `COc1cc(OC)c(NC(=O)C2CCCN2C(=O)OCc2ccccc2)cc1Cl` (stereo not drawn): -2% (inactive). `Cc1cc(/C=C2/C(=N)N3C(=NC2=O)SN=C3S(C)(=O)=O)c(C)n1-c1ccccc1`: the inhibition is 93.3% (inactive) (at 35 µM) and -7.9% (confirmation average, at 20 µM).

With `Oc1ccc(C2Nc3cccc4cccc(c34)N2)cc1`, under “at 35 µM”, the inhibition is 97.3% (active). In the case of `COc1ccccc1OCc1ccc(C(=O)N2CCN(C)CC2)o1`, the inhibition (at 35 µM) was 0.9% (inactive). Take `CC(C)(C)C1C/C(=C/c2ccco2)C(=O)/C(=C/c2ccco2)C1` (stereo not drawn): the inhibition was 71.6% (active) (at 35 µM) and 82.6% (confirmation average, at 20 µM). With `CCOCCCN(C(=O)Cn1nnc(-c2ccc(OC)c(OC)c2)n1)C(CC)C(=O)NC1CCCC1` (stereo not drawn), the inhibition was -12.4% (active) (at 35 µM) and 91% (confirmation average, at 20 µM). Consider `Cc1cccc(OCC(=O)NCCCNC(=O)c2ccccn2)c1`, for which the inhibition (at 35 µM) is -28.2% (inactive). Same read-out and setting: in the case of `Cc1cc2oc(=O)cc(CN(C)Cc3ccc(OC(F)F)cc3)c2cc1Cl` it was -2.2% (inactive).

Regarding `CCn1c(/C=C/c2ccc([N+](=O)[O-])o2)nc2ccccc2c1=O`, the inhibition is, setting by setting: (at 35 µM) 83.6% (active); (confirmation average, at 20 µM) 56.8%. Take `COc1cc2c(cc1OC)C(C)N(S(=O)(=O)c1cnc(Cl)c(Cl)c1)CC2` (stereo not drawn): where the note is “at 35 µM”, the inhibition is 1.8% (inactive). Same read-out and setting: in the case of `COc1ccc(C(C)=O)cc1CSc1nc2nc(C)cc(C)n2n1` it was 1.9% (inactive); in that of `C=CCn1c(=S)[nH]c2scc(-c3ccco3)c2c1=O`, 94.1% (active); in that of `O=C(N/N=C/c1ccc(OCc2ccccc2)cc1)c1ccc(O)cc1`, -5.8% (inactive). On the same count and under the same terms, in the case of `FC(F)(F)C1CCCN(c2nsc3ccccc23)C1` (stereo not drawn) it was -3.8% (inactive). In the case of `COc1ccc(OC)c(S(=O)(=O)n2c([N+](=O)[O-])cnc2C)c1`, the inhibition (at 35 µM) was -9.3% (inactive).

Consider `COC(=O)CCCC1=CC2=CC(=O)C(C)(OC(=O)c3cccs3)C(=O)C2=CN1CC1CC1` (stereo not drawn), for which the inhibition (at 35 µM) was 45.8% (inactive). Regarding `CCCCNC(=O)C1(O)c2ccccc2NC(=O)N1c1ccc(Cl)cc1` (stereo not drawn), the inhibition (at 35 µM) is -2.3% (inactive).

For the origin of these results see PubChem BioAssay AID2012 (Sanford-Burnham Center for Chemical Genomics, 2009).
